Most compounds without a hit are left out; they make up all but 3.3% or so of the library.
AmpC inh no detg: qHTS Inhibitors of AmpC Beta-Lactamase (assay without detergent) | P00811 | AmpC nitrocefin hydrolysis, absorbance 480 nm, 0.0001% Triton | Potency, µM (titrated, usually from 57.1 µM), for the others: at the top dose activity change, negative = inhibition, most hits filed as inhibitors | 0.52% of 330,000 active;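 further: plate controls were no compound for no effect and no enzyme for full effect; nearly all actives have a fitted effect of over 20% in size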
Target sequence (P00811 whole entry, looked up): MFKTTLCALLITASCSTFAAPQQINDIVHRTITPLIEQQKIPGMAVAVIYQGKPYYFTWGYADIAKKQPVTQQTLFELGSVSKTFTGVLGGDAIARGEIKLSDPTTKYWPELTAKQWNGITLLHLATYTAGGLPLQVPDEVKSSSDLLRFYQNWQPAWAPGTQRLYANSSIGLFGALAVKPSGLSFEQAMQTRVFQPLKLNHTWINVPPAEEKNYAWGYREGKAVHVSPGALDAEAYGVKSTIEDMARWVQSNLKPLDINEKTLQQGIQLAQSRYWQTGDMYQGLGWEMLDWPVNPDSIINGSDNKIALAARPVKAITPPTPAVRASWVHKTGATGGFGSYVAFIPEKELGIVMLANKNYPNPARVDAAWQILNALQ
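20 mM phosphate pH 7.0 + 0.01% (detergent screen) or 0.0001% Triton X-100; 5.3 nM AmpC reagent; cpd preinc 15 min RT; nitrocefin (800 uM stock) to start; A480 q20 s × 4 min; Activity was normalised to no-enzyme and no-compound control wells.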
AmpC detergent: qHTS Inhibitors of AmpC Beta-Lactamase (assay with detergent); P00811; AmpC hydrolysis of nitrocefin, absorbance 480 nm, 0.01% Triton; Potency, µM (doses to about 114 µM), inactives show top-dose activity change, negative = inhibition, hits mostly inhibitors; 0.041% of 370,000 active;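 further: 0% = no-compound wells and -100% = no-enzyme wells; nearly all actives have a fitted effect of over 25% in size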
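AmpC (5.3 nM in the dispensed reagent) in 20 mM phosphate pH 7.0 with 0.01% (detergent screen) or 0.0001% Triton X-100 was preincubated with compounds for 15 min at room temperature. Nitrocefin was then added from an 800 uM solution, and hydrolysis was followed at 480 nm.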
Sm TGR block: qHTS Assay for the Inhibitors of Schistosoma Mansoni Peroxiredoxins; Schistosoma mansoni thioredoxin glutathione reductase (TGR), Q962Y6; purified TGR, DTNB reduction, TNB absorbance 405 nm; Potency, µM (highest dose often 114 µM), for inactives: at the highest dose activity change, negative = inhibition, hits mostly inhibitors; 3% of 360,000 active; AID 485364, 2010; further: nearly all actives have a fitted effect of over 60% in size
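TGR 20 nM + NADPH 100 uM (dispensed conc.), cpd preinc 15 min RT; start with NADPH (500 uM addition) then DTNB (15 mM addition). Kinetic TNB absorbance, 405 nm filter. Four-parameter Hill fit across titration.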
* marks the source's active call; other numbers are inactive results; ? = inconclusive; . = no result given. The call rests on the fitted dose curve; in most records, active means well fitted curve in the direction sought with a large enough effect; inconclusive means small, poorly fitted or top-dose-only effect, or another doubt; inactive means no such curve, though single readings can be large; an effect the other way counts as inactive or inconclusive. Unless noted, on the % scale 0 is the no-effect control and ±100 the full control effect; potency means the concentration at half of the fitted maximal effect.

SMILES	AmpC inh no detg	AmpC detergent	Sm TGR block
Cc1cc(C)cc(C(=O)OCC(=O)NCc2ccco2)c1	-14%	.	.
Cc1cc(C)cc(N(CC(=O)NC2CCCCC2)C(=O)CCCC(=O)Nc2ccccn2)c1	85%	-2%	0%
CCOC(=O)Cn1ncn(-c2ccc(OC(F)(F)F)cc2)c1=O	0%	6%	19%
O=C(Nc1nc2n(n1)C(c1ccc(F)cc1)C=C(c1ccccc1)N2)c1cccc([N+](=O)[O-])c1 (stereo unspecified)	.	16%	2%
COC(=O)/C=C1\SC(=Nc2ccc(OC)cc2)NC1=O	-44%	-7%	-15%
CC1(C)Cc2c(C#N)c(N3CCN(C(=O)c4ccco4)CC3)nc(Cc3ccccc3)c2CO1	-9%	?	0%
CCC1(C)Cc2sc3c(=O)[nH]c(=S)[nH]c3c2CO1 (stereo unspecified)	-31%	3%	-22%
O=C(CN1CC(=O)Nc2ccccc21)Nc1ccc(F)c(F)c1	-37%	1%	32µM*
CCCOc1cc(N)ccc1C(=O)OCCN(CC)CC	-15%	?	-7%
O=C(CCc1nnc(Cc2ccc3c(c2)OCO3)o1)NCc1nc2ccccc2s1	2%	9%	28µM*
Cc1cc(C(=O)N/N=C/c2ccc(N(C)C)o2)cs1	-7%	-1%	?
Cc1ccc(C(=O)O)cc1NC(=S)NC(=O)c1ccc(-c2ccc(Cl)cc2)o1	-11%	0%	10µM*
CCOC(=O)c1nnn(-c2nonc2-n2cccc2)c1CN1CCC(C)CC1	4%	?	-8%
Cc1ccc(C2C=C(c3ccccc3)Nc3nc(NS(=O)(=O)c4ccc(C)cc4)nn32)cc1 (stereo unspecified)	.	9%	-21%
CC(C)(C)c1ccc(C(=O)Nc2cc(-c3ccccc3)nn2-c2ccccc2)cc1	.	4%	0%
CCN(c1ccc(OC)cc1)c1ncnc2nc[nH]c12	-2%	?	-9%
CCN1CCN(c2oc(/C=C/c3ccc(OC)c(OC)c3)nc2C#N)CC1	.	16%	-4%
COc1cccc(CNC(=O)CSc2ccc(-c3ccccn3)nn2)c1	-7%	3%	-9%
COc1ccc(/C=C/C(=O)N2CCN(c3ccccn3)CC2)c(OC)c1OC	6%	-4%	0%
Cc1c(C(=O)N(C)CCCCN2CCOCC2)oc2c(F)cccc12	22%	-12%	-10%
CC1(C)Cc2[nH]c(=S)c(C#N)cc2CO1	-6%	-5%	32µM*
COc1ccc(CCNC(=O)c2noc(C)c2[N+](=O)[O-])cc1OC	-16%	-5%	35µM*
CCOc1ccc(NC(=O)CNc2cccc(S(=O)(=O)N3CCCCCC3)c2)cc1OCC	3%	.	.
Cc1cc(C)n(-c2ncc3c(n2)N(CCO)CCOC3=O)n1	-10%	-6%	4%
C/C(=N/NC(=O)Cc1cccn1C)c1ccccc1	1%	-2%	6%
SMILES	AmpC inh no detg	AmpC detergent	Sm TGR block
Cc1ccc(CN(C)C(=O)c2cc(COc3ccc(F)cc3Cl)on2)o1	6%	-5%	25µM*
CN(C)c1ccc(/C=N/NC(=O)C(O)(c2ccccc2)c2ccccc2)o1	32%	4%	10µM*
COc1ccc2c(c1)C1(Nc3ccccc3-c3nc4ccccc4n31)C(=O)N2C (stereo unspecified)	-27%	-3%	-3%
C[N+]1(C)[C@@H]2CC[C@H]1CC(OC(=O)[C@@H](CO)c1ccccc1)C2 (stereo partly specified)	-15%	0%	8.9µM*
Clc1ccccc1N1CCN(Cc2ccco2)CC1	6%	?	-4%
Cc1cc(C(=O)CN2C(=O)NC3(CCCCC3)C2=O)c(C)n1Cc1ccco1	-4%	2%	-11%
Cc1cccc(NC(=O)CN2C(=O)NC3(CCCC3)C2=O)n1	-15%	-16%	0%
COc1ccc(N2C(=O)CC(Nc3ccc(N4CCOCC4)cc3)C2=O)c(OC)c1 (stereo unspecified)	23%	4%	28µM*
Cc1[nH]c2ccc(OCc3ccccc3)cc2c1CCN	-2%	0%	25%
CCn1cc(CN2CCC(n3nccc3NC(=O)C3CCCC3)CC2)cn1	0%	-15%	-11%
CCOCc1cc(CN2CCN(c3cccc(C(F)(F)F)c3)CC2)c(O)c2ncccc12	.	21%	-17%
O=S(=O)(NCC(c1ccco1)S(=O)(=O)c1cccs1)c1ccc(Cl)cc1 (stereo unspecified)	.	3%	0.1µM*
Cc1cc2n(n1)CCCN2C(=O)Nc1ccc(C)c(Cl)c1	.	4%	4%
CCCn1nc(C(=O)NNC(=O)c2cccc(C)c2)c2ccccc2c1=O	-16%	.	.
Oc1cc(O)cc(/C=C/c2ccc(O)c(O)c2)c1	-28%	1%	22µM*
c1ccc(C[C@H]2CNCCN2CC2(c3ccccc3)CC2)cc1	4%	-9%	45µM*
COc1ccc(OC)c(-c2cc(C(=O)Nc3cccc(Cl)c3C)no2)c1	.	0%	3%
CCCN(CC(=O)Nc1ccccc1OC)Cc1c(O)ccc2ccccc12	-28%	-10%	2µM*
Cc1sc2ncn(-n3c(C)ccc3C)c(=O)c2c1C	-10%	-17%	?
O=S(=O)(c1ccc(OC(F)(F)F)cc1)N1CCCC(N2CCOCC2)C1 (stereo unspecified)	12%	-6%	-32%
COc1ccc(OC)c(S(=O)(=O)N2CCN(c3ncccn3)CC2)c1	25%	-3%	-11%
O=C(N/N=C/c1cc(Br)c(O)c(Br)c1)c1cccnc1	-4%	0%	89µM*
C=CCC(C=C)S(=O)(=O)c1ccc(C)cc1 (stereo unspecified)	-7%	1%	-20%
O=C(NCC1CCCO1)c1nn2c(C(F)(F)F)cc(-c3cccs3)nc2c1Br (stereo unspecified)	-3%	-11%	-5%
Cc1c(C)c2cc(Cl)c(O)c(CN3CCCCC3)c2oc1=O	7%	-5%	-11%
SMILES	AmpC inh no detg	AmpC detergent	Sm TGR block
COc1ccccc1-c1ccc(SCC(=O)NCCc2ccccc2)nn1	-20%	?	3%
O=c1[nH][nH]c2cc(=O)n(-c3cccc(C(F)(F)F)c3)nc12	20µM*	2%	-12%
CN(C)CCN(C(=O)c1ccc(N2C(=O)CCC2=O)cc1)c1nc2cc3c(cc2s1)OCCO3	55%	10%	35µM*
O=C(NC(=S)Nc1ccccc1Br)c1ccc2c(c1)OCO2	-19%	9%	14µM*
O=C1c2ccccc2S(=O)(=O)N1Cc1ccccc1[N+](=O)[O-]	-13%	-6%	-24%
COc1ccc(-n2c(N)c(C(=O)NCc3ccco3)c3nc4ccccc4nc32)cc1OC	216%	?	40µM*
O=C(Cc1ccccc1Cl)Nc1ccc(S(=O)(=O)Nc2nccs2)cc1	-40%	6%	-2%
O=C(NC(=S)NCCc1ccccc1)c1cccc(Cl)c1	-48%	-1%	40µM*
COc1cc(NC(=O)C2CCC(CNS(=O)(=O)c3csc(C(N)=O)c3)CC2)cc(OC)c1 (stereo unspecified)	-43%	-10%	0%

Screens deposited in PubChem BioAssay by National Center for Advancing Translational Sciences (NCATS).
